Reference: the supplement of paper PMC7724964

T1: HOMER3 1-118 WH1 (domain begin residue: 1, domain end residue: 118), Q9NSC5
T1 chain: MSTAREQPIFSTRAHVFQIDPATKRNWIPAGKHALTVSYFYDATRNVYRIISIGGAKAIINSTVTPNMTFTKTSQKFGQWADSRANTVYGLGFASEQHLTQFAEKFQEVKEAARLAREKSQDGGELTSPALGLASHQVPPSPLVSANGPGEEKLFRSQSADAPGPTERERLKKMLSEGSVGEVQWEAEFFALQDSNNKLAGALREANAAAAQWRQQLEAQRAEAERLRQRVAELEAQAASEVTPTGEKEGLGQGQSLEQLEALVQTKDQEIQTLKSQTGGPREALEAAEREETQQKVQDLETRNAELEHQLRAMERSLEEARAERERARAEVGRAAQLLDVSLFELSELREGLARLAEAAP

T2: HNF4A 148-377 Hormone_recep (domain begin residue: 148, domain end residue: 377), P41235
T2 chain: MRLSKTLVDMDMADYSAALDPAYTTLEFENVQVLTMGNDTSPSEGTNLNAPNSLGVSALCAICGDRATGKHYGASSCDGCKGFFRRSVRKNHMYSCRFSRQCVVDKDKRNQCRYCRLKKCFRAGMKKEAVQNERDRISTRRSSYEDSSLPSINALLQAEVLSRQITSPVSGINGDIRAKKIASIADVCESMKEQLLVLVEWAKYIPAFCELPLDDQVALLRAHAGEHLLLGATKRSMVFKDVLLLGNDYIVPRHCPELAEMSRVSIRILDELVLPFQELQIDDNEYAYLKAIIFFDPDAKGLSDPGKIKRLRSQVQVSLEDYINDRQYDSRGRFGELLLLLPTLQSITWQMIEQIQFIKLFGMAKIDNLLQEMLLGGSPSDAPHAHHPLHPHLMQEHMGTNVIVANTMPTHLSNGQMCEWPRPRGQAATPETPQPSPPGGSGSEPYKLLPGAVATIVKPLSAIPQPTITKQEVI

T3: HOMER2 1-111 WH1 (domain begin residue: 1, domain end residue: 111), Q9NSB8
T3 chain: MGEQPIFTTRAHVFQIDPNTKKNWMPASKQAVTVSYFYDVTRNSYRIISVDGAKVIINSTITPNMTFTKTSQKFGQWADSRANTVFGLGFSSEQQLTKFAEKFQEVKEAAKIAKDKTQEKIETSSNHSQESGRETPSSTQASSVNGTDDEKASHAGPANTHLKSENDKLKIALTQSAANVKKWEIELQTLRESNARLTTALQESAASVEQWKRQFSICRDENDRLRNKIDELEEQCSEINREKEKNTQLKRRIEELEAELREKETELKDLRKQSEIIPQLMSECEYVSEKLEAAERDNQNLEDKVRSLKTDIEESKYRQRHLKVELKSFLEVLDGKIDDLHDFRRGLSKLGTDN

T4: HOMER1 1-163 WH1 (domain begin residue: 1, domain end residue: 163), Q86YM7
T4 chain: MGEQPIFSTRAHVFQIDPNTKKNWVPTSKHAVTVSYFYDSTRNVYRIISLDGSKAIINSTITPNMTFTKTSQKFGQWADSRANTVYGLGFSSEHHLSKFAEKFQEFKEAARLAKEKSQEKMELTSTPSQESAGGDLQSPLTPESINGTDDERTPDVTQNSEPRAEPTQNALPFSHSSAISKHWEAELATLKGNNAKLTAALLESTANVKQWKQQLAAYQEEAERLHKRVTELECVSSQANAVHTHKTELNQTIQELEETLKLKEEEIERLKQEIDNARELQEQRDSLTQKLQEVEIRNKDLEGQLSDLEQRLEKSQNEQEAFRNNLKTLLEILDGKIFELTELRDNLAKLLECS

T5: GNAZ 2-355 G-alpha (domain begin residue: 2, domain end residue: 355), P19086
T5 chain: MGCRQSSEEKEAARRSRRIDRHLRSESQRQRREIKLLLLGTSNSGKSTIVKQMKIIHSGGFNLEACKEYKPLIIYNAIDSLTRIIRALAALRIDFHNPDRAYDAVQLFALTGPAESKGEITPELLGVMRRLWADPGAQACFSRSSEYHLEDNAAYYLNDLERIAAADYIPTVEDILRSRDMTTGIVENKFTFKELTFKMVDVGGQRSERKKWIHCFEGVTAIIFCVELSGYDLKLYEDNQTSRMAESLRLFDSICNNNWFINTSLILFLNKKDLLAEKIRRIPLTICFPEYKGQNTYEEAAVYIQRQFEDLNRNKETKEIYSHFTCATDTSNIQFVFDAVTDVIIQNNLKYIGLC


Molecular target: T1, HOMER3 1-118 WH1 (domain begin residue: …
Assay: phage ELISA signal ratio (GST-PRM binding over GST background); higher = stronger binding of peptide-phage to the PRM
In short: (§1)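 Approximately 48 individual clones from selection rounds 4 and 5 were tested by phage ELISA, and those scoring positive were sequenced. They came from five rounds of selecting an M13 phage library of randomized, cysteine-free, glycine-flanked hexadecapeptides on the gene-8 major coat protein against human peptide recognition domains fused to the C-terminus of glutathione S-transferase (GST) in 96-well plates. Each figure in the table is the ELISA signal on the GST-domain fusion relative to the signal on GST alone.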

Row | Binder | phage ELISA signal ratio
1 | TQAFQHDHFWESLVMF | 4.73
2 | YHYIAEVPEQFVDMHR | 10.5
3 | RQYKWWEWLVVQQPKA | 5.84

Molecular target: T2, HNF4A 148-377 Hormone_recep (domain …
Assay: as above
In short: as §1

Row | Binder | phage ELISA signal ratio
4 | DWQGDHVHFWDLITME | 10.8

The binders below were run against HSPA8 394-614 HSP70 (domain begin residue: 394, domain end residue: 614), P11142 in the same assay as above.
In short: as §1

Sequence of HSPA8 394-614 HSP70 (domain begin residue: 394, domain end residue: 614), P11142 (P11142 whole entry, looked up, tested part not stated): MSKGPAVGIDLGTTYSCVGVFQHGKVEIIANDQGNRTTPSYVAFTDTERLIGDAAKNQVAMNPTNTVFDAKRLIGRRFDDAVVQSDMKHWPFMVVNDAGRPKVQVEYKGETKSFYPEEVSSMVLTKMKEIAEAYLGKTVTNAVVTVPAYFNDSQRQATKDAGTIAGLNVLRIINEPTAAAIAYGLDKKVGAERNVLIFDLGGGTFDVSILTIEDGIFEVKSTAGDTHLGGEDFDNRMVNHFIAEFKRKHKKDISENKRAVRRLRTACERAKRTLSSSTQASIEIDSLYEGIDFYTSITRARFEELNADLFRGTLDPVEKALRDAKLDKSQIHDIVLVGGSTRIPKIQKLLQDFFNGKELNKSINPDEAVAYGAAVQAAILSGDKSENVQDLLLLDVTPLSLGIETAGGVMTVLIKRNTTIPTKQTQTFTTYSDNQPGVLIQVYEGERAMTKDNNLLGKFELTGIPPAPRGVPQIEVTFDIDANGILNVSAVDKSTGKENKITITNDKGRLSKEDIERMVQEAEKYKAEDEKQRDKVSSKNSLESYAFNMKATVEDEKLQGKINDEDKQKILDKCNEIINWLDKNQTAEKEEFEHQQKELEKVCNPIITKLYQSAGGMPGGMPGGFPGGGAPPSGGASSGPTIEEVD

Row | Binder | phage ELISA signal ratio
5 | SLDQSDIRHIFYWMEW | 10.4
6 | PDVLQQLWEAMRSENW | 20.4
7 | DAEMQDFIMAWWPELV | 8.68
8 | QHMHFVMLDEIMYGMW | 23.6
9 | YNELEPEVAAWWWQYV | 8.35

Molecular target: T3, HOMER2 1-111 WH1 (domain begin residue: …
Assay: as above
In short: as §1

Row | Binder | phage ELISA signal ratio
10 | YRYIAEVPEQFVDMHR | 15.5
11 | HWVIPWETVPAPHEFH | 15.2
12 | WEEWTNWASPPHEYRF | 10.2
13 | SHITLIHEPPYGWTTN | 14.3
14 | SDWLSTVWEHPMDWGA | 13.5
15 | WGSLDWEVALKPPVEF | 17.9

Each binder was assayed against HGS 1-154 VHS (domain begin residue: 1, domain end residue: 154), O14964 in the same assay as above.
In short: as §1

Sequence of HGS 1-154 VHS (domain begin residue: 1, domain end residue: 154), O14964 (O14964 whole entry): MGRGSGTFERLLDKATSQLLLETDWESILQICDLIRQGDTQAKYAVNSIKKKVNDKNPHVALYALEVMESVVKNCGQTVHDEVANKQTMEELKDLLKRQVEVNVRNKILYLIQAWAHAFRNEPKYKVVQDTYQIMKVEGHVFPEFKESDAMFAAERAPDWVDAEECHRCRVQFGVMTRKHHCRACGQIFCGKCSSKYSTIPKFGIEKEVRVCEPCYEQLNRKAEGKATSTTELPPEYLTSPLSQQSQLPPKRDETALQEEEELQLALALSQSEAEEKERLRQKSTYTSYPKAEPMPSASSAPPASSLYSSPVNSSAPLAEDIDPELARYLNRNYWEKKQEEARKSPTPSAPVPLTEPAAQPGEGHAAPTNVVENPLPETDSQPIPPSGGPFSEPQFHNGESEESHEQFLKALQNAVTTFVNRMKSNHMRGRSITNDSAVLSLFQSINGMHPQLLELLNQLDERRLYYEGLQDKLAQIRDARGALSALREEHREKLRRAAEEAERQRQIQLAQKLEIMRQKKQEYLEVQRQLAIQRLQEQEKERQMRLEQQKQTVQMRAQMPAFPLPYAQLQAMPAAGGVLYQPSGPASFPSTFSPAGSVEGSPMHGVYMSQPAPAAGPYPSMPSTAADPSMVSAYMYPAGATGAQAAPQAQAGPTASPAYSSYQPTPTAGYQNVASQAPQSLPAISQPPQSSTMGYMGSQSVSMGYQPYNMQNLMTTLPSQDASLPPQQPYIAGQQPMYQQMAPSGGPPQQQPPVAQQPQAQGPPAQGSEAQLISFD

Row | Binder | phage ELISA signal ratio
16 | PNHWFVIPIGEWYQKI | 15.9

What follows are binders tested against HSPA9 438-651 HSP70 (domain begin residue: 438, domain end residue: 651), P38646 in the same assay as above.
In short: as §1

Sequence of HSPA9 438-651 HSP70 (domain begin residue: 438, domain end residue: 651), P38646 (P38646 whole entry): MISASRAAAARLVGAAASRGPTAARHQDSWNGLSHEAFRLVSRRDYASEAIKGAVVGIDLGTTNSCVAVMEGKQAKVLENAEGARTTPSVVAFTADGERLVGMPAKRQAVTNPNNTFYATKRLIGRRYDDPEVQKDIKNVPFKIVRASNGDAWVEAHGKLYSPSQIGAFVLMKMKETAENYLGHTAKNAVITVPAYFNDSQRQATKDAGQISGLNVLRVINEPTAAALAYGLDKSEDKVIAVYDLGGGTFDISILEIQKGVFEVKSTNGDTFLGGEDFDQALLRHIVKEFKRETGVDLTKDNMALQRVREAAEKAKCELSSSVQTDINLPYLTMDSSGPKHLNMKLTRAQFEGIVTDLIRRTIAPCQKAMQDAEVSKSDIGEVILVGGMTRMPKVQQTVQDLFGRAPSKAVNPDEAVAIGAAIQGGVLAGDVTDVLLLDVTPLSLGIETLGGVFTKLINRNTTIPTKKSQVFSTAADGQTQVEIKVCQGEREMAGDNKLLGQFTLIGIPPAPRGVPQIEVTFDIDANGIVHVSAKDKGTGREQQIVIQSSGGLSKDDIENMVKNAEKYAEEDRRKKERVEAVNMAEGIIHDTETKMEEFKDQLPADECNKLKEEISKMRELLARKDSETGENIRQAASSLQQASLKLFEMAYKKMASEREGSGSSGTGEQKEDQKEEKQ

Row | Binder | phage ELISA signal ratio
17 | FYIYDTWVEWPPVVTV | 6.36
18 | TVSVTNIDMDMLSFLL | 15
19 | VMTLTELQDWLNAAYV | 15
20 | YQMTDWTTWEHFMHMT | 6.13
21 | QVAMSEQSLNYFLTLL | 3.89
22 | VPWGDAQFSWPVEWMI | 8.49
23 | ALEMTMEQWTYFLQEW | 10.8
24 | YMMDQHAWELLMTMMA | 16.4

Molecular target: T4, HOMER1 1-163 WH1 (domain begin residue: …
Assay: as above
In short: as §1

Row | Binder | phage ELISA signal ratio
25 | MEVMPPQGFQDAFLST | 4.78
26 | NWWHSDLQPPQEWQDE | 4.77

Molecular target: T5, GNAZ 2-355 G-alpha (domain begin …
Assay: as above
In short: as §1

Row | Binder | phage ELISA signal ratio
27 | SPPQDVPPLWEYYHIW | 32.1
28 | EWSWSDSMHQFMNENT | 27.6
29 | GNHIWYWDQDEKLLEL | 30.4
